Measured values taken from PubChem BioAssay (EPA / NIEHS).
“And” between values parts separate entries of the source, which are not always exact repeats. Identical values can stand only once. The source holds several records for some structures; these can differ, active in one and inactive in another. The source made the active and inactive calls. Rule for the calls: active = hit-call score of the fitted dose curve at least 0.9, where 1 is the maximum; inactive = score below 0.9.

Tests used:
[1] = ATG_GLI_CIS: Attagene CIS-FACTORIAL HepG2 Assay for human Zinc Finger Protein GLI1 (AID 2282945); details: HepG2, Attagene cis-factorial reporter mRNA, GLI element; actives raise or lower the signal
Summary of the method: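 Bidirectional curve fits relative to DMSO, using reporter mRNA levels from RT-PCR plus capillary electrophoresis. Cells were HepG2 transiently carrying cis-regulated reporter constructs, harvested 24 h after dosing.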

[2] = biological target: Bile acid receptor (Homo sapiens) (UniProt Q96RI1); assay: ATG_IR1_CIS: Attagene CIS-FACTORIAL HepG2 Assay for human Nuclear Receptor Subfamily 1 Group H Member 4 (NR1H4), IR1 submotif (AID 2282946); details: IR1 reporter transcription, actives raise or lower the signal
Summary of the method: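 Cells (human HepG2) carry transiently transfected cis-promoter reporter transcription units. Compounds are incubated 24 h, total RNA is reverse-transcribed and amplified, and labelled fragments are resolved by capillary electrophoresis. Curves use DMSO as baseline.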

[3] = ATG_GRE_CIS: Attagene CIS-FACTORIAL HepG2 Assay for human Glucocorticoid Response Elements (GRE) (AID 2282947); details: HepG2 GRE cis-reporter, Attagene multiplex mRNA; actives raise or lower the signal
Summary of the method: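 Transient MRTU transfection of human HepG2 liver cells; cis-regulated reporters report endogenous factors. 24 h dosing → RNA isolation → RT-PCR → 6-FAM primer extension → HpaI cut → CE fragment analysis. Bidirectional fit, DMSO negative control.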

[4] = ATG_ISRE_CIS: Attagene CIS-FACTORIAL HepG2 Assay for human Interferon Regulatory Factor 1 (IRF1) binding to an Interferon-Stimulated Response Element (ISRE) (AID 2282948); details: HepG2 ISRE cis-reporter (Attagene), mRNA transcription readout; actives raise or lower the signal
Summary of the method: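 Cell-based cis-reporter assay; HepG2; 24 h exposure; reporter mRNA by RT-PCR plus capillary electrophoresis fluorescence; activity in either direction scored relative to DMSO.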

[5] = ATG_M_32_CIS: Attagene CIS-FACTORIAL HepG2 Assay for M32 Transcription Factor (Internal Marker) (AID 2282949); details: HepG2 Attagene cis-factorial M32 reporter, mRNA; actives raise or lower the signal;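 note: background control marker of the multiplexed CIS panel rather than a real target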
Summary of the method: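 Fluorescent capillary electrophoresis peaks of HpaI-digested, FAM-labelled RT-PCR reporter products give the signal. Source: transiently transfected human liver HepG2 cells, 24 h after chemical dosing; bidirectional fitting against DMSO.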

[6] = biological target: Hypoxia-inducible factor 1-alpha (Homo sapiens) (UniProt Q16665); assay: ATG_HIF1a_CIS: Attagene CIS-FACTORIAL HepG2 Assay for human Hypoxia Inducible Factor 1 (HIF1A) (AID 2282951); details: HepG2 Attagene cis-factorial HIF1a reporter transcription; actives raise or lower the signal
Summary of the method: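 In this multiplexed cell assay, HepG2 cells bearing transfected cis reporters are dosed for 24 h and reporter mRNA is read by RT-PCR plus capillary electrophoresis; signal increases and decreases are both scored against DMSO.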

[7] = biological target: Hepatocyte nuclear factor 6 (Homo sapiens) (UniProt Q9UBC0); assay: ATG_HNF6_CIS: Attagene CIS-FACTORIAL HepG2 Assay for human Hepatocyte Nuclear Factor 6 (HNF6) (AID 2282952); details: HepG2 Attagene cis-factorial HNF6 reporter transcription; actives raise or lower the signal
Summary of the method: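 Multiplexed mRNA reporter assay in transfected HepG2; 24 h dosing; RT-PCR plus capillary electrophoresis fluorescence; DMSO-referenced bidirectional curve fitting.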

[8] = biological target: Heat shock factor protein 1 (Homo sapiens) (UniProt Q00613); assay: ATG_HSE_CIS: Attagene CIS-FACTORIAL HepG2 Assay for human Heat Shock Transcription Factor 1 (HSE) (AID 2282953); details: HepG2 HSE cis-reporter, Attagene RNA transcription; actives raise or lower the signal
Summary of the method: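 After a 24 h incubation with test chemical, transfected HepG2 cells were harvested for RNA; reporter transcripts were measured by RT-PCR and capillary electrophoresis. Values reflect gain or loss of signal relative to DMSO.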

[9] = ATG_MRE_CIS: Attagene CIS-FACTORIAL HepG2 Assay for human Metal Responsive Element (MRE) (AID 2282954); details: HepG2 MRE cis-reporter transcription, Attagene multiplex; actives raise or lower the signal
Summary of the method: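 Transient MRTU transfection of HepG2 (FuGene 6); 24 h dosing; total RNA → oligo(dT) RT, PCR, 6-FAM primer extension, HpaI cut, CE. Bidirectional fit vs DMSO.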

[10] = ATG_PBREM_CIS: Attagene CIS-FACTORIAL HepG2 Assay for human Phenobarbital-responsive Enhancer Module (PBREM) (AID 2282955); details: HepG2 PBREM cis-reporter, Attagene multiplexed transcription; actives raise or lower the signal
Summary of the method: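 After a 24 h incubation with test chemical, transfected HepG2 cells yield total RNA; reporter-specific RT-PCR products are fluorescently labelled, HpaI-digested and resolved by capillary electrophoresis against ROX size standards.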

[11] = biological target: Paired box protein Pax-6 (Homo sapiens) (UniProt P26367); assay: ATG_Pax6_CIS: Attagene CIS-FACTORIAL HepG2 Assay for human Paired Box 6 (PAX6) (AID 2282956); details: HepG2 CIS-FACTORIAL PAX6 reporter transcription, RNA readout; actives raise or lower the signal
Summary of the method: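 Multiplexed cis-reporter HepG2 system; 24 h treatment; reporter mRNA read by RT-PCR/CE fluorescence; bidirectional fit vs DMSO.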

[12] = ATG_PXRE_CIS: Attagene CIS-FACTORIAL HepG2 Assay for human Pregnane X Receptor Element (PXRE) (AID 2282957); details: HepG2 Attagene CIS-FACTORIAL PXRE reporter, mRNA; actives raise or lower the signal
Summary of the method: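 Cells: HepG2, transiently transfected reporter units under cis promoter control. Exposure: 24 h. Detection: reporter mRNA via RT-PCR/CE fluorescence; bidirectional fitting, DMSO-referenced.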

[13] = ATG_PPRE_CIS: Attagene CIS-FACTORIAL HepG2 Assay for human Peroxisome Proliferator-activated Response Element (PPRE) (AID 2282958); details: HepG2 PPRE cis-element reporter, Attagene transcription factor profiling; actives raise or lower the signal
Summary of the method: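 Multiplexed reporter transcription units under cis-regulatory promoters were transfected into HepG2 cells to capture endogenous factor activity. A 24 h incubation preceded RNA isolation and fluorescent RT-PCR fragment analysis.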

[14] = ATG_RORE_CIS: Attagene CIS-FACTORIAL HepG2 Assay for human RAR-related Orphan Receptor Element (RORE) (AID 2282959); details: HepG2 Attagene cis-factorial RORE reporter, mRNA; actives raise or lower the signal
Summary of the method: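 Fluorescence intensity of reporter-specific cDNA fragments, separated by capillary electrophoresis, gives the signal. Source: HepG2 liver cells transiently transfected with cis-element reporters and exposed 24 h; DMSO-normalized bidirectional fit.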

[15] = ATG_Sox_CIS: Attagene CIS-FACTORIAL HepG2 Assay for human SRY-box transcription factor (SOX) (AID 2282960); details: HepG2 Attagene cis-factorial SOX reporter, mRNA; actives raise or lower the signal
Summary of the method: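 After 24 h of chemical treatment, transfected HepG2 reporter cells are lysed for total RNA. Transcript levels come from RT-PCR with labelled primer extension and capillary electrophoresis, analysed bidirectionally versus DMSO.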

[16] = ATG_SREBP_CIS: Attagene CIS-FACTORIAL HepG2 Assay for human Sterol Regulatory Element Binding (SREBP) (AID 2282962); details: HepG2 Attagene cis-factorial SREBP reporter, mRNA; actives raise or lower the signal
Summary of the method: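 mRNA induction of transfected cis-promoter reporters in HepG2 cells, 24 h post-dose. Detection: RT-PCR with 6-FAM-labelled products, HpaI digest, capillary electrophoresis. DMSO served as negative control and baseline.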

[17] = biological target: Signal transducer and activator of transcription 3 (Homo sapiens) (UniProt P40763); assay: ATG_STAT3_CIS: Attagene CIS-FACTORIAL HepG2 Assay for human Signal Transducer and Activator of Transcription 3 (STAT3) (AID 2282963); details: HepG2, Attagene cis-factorial STAT3 reporter transcription; actives raise or lower the signal
Summary of the method: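 Endogenous STAT3-responsive cis-element activity was read in transiently transfected HepG2 cells after 24 h treatment. Reporter transcripts were quantified via RT-PCR and capillary electrophoresis, with DMSO as negative control and bidirectional curve fitting.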

[18] = ATG_TA_CIS: Attagene CIS-FACTORIAL HepG2 Assay for human TA Basal Promoter (AID 2282964); details: HepG2 Attagene CIS-factorial TA basal promoter reporter; actives raise or lower the signal
Summary of the method: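 Multiplexed mRNA reporter assay, HepG2, 24 h. Reporter cDNA amplified, 6-FAM primer-extended, HpaI-cut, CE-sized; DMSO = negative control and baseline.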

[19] = ATG_M_06_CIS: Attagene CIS-FACTORIAL HepG2 Assay for M06 Transcription Factor (Internal Marker) (AID 2282950); details: HepG2 Attagene CIS-FACTORIAL M06 internal marker reporter; actives raise or lower the signal
Summary of the method: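 Fluorescence-labelled RT-PCR products from cis-promoter reporter units, cut with HpaI and resolved by capillary electrophoresis, give the signal. Cells are human HepG2, dosed for 24 h. Serves as background control, fitted relative to DMSO.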

[20] = biological target: Transcription factor Sp1 (Homo sapiens) (UniProt P08047); assay: ATG_Sp1_CIS: Attagene CIS-FACTORIAL HepG2 Assay for human Specificity Protein 1 (Sp1) (AID 2282961); details: HepG2 Sp1 cis-reporter transcription, actives raise or lower the signal
Summary of the method: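 Sp1-driven reporter mRNA, read as capillary electrophoresis fluorescence after RT-PCR, in transiently transfected HepG2 cells dosed for 24 h; signal change in either direction relative to DMSO.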

Measured: AC50

Signal transducer and activator of transcription 3 (Homo sapiens), sequence (P40763 whole entry, looked up): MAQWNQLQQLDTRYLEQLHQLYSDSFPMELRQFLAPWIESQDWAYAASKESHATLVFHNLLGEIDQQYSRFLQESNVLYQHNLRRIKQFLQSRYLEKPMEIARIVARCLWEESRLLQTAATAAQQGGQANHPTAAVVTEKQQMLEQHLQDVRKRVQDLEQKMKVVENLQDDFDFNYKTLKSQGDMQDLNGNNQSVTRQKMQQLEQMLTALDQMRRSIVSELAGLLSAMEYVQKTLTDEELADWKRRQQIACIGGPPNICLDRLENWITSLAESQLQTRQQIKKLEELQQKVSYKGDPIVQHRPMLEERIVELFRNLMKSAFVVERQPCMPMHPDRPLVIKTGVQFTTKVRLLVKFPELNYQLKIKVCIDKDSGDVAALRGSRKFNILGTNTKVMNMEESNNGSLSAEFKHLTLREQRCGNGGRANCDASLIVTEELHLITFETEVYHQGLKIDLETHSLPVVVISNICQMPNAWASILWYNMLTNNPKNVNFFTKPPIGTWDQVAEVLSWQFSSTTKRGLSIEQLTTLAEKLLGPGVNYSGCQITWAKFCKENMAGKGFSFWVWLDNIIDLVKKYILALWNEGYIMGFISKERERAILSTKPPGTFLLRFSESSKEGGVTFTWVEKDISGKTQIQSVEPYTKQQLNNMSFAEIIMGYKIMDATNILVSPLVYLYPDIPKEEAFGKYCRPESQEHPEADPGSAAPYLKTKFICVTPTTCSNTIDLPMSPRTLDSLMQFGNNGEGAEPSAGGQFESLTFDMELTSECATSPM
Transcription factor Sp1 (Homo sapiens), sequence (P08047 whole entry, looked up): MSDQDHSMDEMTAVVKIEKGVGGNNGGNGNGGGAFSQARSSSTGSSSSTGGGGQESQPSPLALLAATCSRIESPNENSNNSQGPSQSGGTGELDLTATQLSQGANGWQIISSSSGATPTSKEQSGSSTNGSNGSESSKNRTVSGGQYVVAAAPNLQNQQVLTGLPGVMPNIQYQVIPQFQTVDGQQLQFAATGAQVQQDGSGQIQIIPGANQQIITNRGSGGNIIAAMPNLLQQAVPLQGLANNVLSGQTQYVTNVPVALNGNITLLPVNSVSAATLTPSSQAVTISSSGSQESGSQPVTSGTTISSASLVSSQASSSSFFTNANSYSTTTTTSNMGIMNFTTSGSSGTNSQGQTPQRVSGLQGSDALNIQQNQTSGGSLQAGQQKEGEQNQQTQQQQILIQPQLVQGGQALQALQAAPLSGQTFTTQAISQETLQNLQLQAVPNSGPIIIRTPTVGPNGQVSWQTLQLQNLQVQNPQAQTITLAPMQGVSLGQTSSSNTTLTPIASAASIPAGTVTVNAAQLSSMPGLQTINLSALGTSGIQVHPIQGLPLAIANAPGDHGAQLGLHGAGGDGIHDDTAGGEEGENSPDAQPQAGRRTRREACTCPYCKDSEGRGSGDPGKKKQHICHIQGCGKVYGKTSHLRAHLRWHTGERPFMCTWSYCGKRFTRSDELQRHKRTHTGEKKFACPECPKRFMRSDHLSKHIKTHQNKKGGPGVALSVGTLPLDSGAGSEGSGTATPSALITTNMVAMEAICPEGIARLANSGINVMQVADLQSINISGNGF
Bile acid receptor (Homo sapiens), sequence (Q96RI1 whole entry, looked up, the tested form may be a part): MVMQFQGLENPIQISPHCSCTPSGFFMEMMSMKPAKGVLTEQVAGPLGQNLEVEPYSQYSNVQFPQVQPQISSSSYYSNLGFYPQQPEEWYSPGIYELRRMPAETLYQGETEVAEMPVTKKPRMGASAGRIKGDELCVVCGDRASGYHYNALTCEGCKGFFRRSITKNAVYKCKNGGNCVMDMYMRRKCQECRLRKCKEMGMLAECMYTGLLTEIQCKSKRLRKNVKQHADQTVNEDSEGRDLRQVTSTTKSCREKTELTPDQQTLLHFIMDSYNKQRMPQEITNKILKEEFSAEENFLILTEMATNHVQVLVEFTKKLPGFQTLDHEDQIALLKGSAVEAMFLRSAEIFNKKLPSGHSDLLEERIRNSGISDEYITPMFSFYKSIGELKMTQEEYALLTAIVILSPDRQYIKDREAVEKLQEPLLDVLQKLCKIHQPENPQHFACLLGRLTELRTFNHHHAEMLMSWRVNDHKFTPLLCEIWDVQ
Hepatocyte nuclear factor 6 (Homo sapiens), sequence (Q9UBC0 whole entry, looked up): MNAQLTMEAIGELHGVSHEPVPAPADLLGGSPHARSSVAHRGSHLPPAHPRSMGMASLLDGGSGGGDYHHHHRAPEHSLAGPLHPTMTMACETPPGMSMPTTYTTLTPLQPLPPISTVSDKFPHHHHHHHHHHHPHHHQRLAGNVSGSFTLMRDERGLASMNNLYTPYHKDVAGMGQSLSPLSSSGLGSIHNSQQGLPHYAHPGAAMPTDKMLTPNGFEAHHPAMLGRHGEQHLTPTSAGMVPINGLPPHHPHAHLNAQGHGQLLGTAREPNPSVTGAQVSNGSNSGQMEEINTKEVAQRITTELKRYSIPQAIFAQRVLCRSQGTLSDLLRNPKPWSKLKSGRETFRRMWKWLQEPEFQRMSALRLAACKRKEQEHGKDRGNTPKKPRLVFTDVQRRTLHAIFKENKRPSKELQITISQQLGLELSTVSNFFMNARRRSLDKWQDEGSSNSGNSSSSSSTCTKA
Hypoxia-inducible factor 1-alpha (Homo sapiens), sequence (Q16665 whole entry, looked up): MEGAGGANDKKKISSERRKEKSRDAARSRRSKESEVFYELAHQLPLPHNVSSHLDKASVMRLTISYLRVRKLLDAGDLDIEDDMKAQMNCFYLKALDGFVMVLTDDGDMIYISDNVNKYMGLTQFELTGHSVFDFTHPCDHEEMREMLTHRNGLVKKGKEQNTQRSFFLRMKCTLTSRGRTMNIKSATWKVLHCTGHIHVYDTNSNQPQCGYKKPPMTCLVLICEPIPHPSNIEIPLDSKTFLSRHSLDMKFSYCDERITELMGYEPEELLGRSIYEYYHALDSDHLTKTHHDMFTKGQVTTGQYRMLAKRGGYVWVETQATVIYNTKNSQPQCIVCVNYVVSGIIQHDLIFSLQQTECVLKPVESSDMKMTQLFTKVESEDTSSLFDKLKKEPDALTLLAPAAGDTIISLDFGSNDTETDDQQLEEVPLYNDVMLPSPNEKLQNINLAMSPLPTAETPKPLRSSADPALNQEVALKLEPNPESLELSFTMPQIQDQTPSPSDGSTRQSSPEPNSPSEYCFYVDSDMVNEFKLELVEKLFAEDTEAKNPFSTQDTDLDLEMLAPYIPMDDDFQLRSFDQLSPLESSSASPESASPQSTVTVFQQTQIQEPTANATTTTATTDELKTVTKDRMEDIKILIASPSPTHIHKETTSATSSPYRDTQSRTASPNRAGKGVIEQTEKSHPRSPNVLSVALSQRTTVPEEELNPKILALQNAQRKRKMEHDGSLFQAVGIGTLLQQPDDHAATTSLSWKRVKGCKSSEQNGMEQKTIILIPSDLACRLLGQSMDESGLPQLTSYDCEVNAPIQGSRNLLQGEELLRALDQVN
Paired box protein Pax-6 (Homo sapiens), sequence (P26367 whole entry, looked up): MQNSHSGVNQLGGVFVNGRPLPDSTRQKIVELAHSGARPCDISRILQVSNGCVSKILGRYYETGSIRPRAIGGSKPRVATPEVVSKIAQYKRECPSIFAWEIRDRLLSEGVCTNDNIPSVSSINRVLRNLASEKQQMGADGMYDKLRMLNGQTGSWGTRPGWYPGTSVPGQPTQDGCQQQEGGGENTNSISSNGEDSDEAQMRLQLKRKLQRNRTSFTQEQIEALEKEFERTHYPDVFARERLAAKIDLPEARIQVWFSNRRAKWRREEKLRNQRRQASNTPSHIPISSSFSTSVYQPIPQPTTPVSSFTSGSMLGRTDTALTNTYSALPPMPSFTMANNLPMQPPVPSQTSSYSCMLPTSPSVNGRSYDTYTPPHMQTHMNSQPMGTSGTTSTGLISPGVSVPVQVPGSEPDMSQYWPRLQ
Heat shock factor protein 1 (Homo sapiens), sequence (Q00613 whole entry, looked up): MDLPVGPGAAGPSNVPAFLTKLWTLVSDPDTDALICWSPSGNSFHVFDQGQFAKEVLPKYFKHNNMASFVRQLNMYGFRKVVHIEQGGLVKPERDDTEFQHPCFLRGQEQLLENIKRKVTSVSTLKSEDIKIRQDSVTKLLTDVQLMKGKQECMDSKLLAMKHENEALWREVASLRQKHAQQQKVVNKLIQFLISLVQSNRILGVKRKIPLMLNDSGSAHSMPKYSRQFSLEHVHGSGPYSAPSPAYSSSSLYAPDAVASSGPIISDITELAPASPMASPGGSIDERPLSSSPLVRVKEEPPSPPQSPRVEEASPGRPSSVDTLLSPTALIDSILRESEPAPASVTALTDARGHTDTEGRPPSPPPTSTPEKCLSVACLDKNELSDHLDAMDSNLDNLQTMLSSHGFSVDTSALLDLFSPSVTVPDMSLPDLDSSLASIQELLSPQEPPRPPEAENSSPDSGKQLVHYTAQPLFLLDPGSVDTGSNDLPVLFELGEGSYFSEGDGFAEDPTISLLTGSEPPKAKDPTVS

C=CCOC(=O)/C=C\C(=O)OCC=C
active: [4] 19.7 µM | [6] 18.6 µM | [7] 28 µM | [8] 164 µM | [9] 39.5 µM | [11] 26 µM | [12] 20.1 µM | [14] 11.3 µM | [15] 27.6 µM
not listed: [19] | [20]
inactive: all other assays above

COc1ccc2[nH]cc(CCNC(C)=O)c2c1
not listed: [6] | [9]
inactive: all other assays above

CC(CO)(CO)[N+](=O)[O-]
not listed: [8] | [10] | [20]
inactive: all other assays above

C=C(C)C(=O)OCCOCCOC(=O)C(=C)C
not listed: [3] | [9] | [14]
inactive: all other assays above

C=CC(O)CCCCC (stereo not given)
active: [6] 26.9 µM | [11] 58.6 µM | [15] 100 µM
not listed: [3] | [14] | [18]
inactive: all other assays above

CCOCC(C)O (stereo not given)
active: [12] 45.3 µM
not listed: [10] | [17]
inactive: all other assays above

O=C(c1ccc(OCCN2CCCCC2)cc1)c1c(-c2ccc(O)cc2)sc2cc(O)ccc12
active: [1] 11.1 µM and 15.2 µM | [3] 20.2 µM | [4] 11.1 µM and 17 µM and 14.8 µM | [8] 17.2 µM and 17.7 µM and 19.8 µM | [9] 15.8 µM [middle of 4 runs] | [11] 11.1 µM [middle of 4 runs] | [12] 2.79 µM [middle of 4 runs] | [15] 13 µM and 18 µM | [16] 6.38 µM and 2.85 µM and 2.92 µM | [18] 19.3 µM and 8.31 µM
inactive: [1] | [3] | [4] | [5] | [19] | [8] | [9] | [10] | [11] | [12] | [13] | [15] | [16] | [17] | [18]
